Here are results for 18 compounds from PubChem BioAssay (NCI).

About 83,000 compounds went through this panel and 20% of them were active in at least one assay; those are over-represented in the sample as a whole.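 Single-dose data. Exposure time 48 hours. Values below 10 considered active.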 Values without a mark were called inactive. The source made the active and inactive calls.

This experiment has as its system ACHN renal. In words: NCI-60 one-dose screen, 48 h (100 = growth as untreated, 0 = no growth, -100 = all killed). The settings on record: 10 µM unless noted.
Take `c1cnc2ccc3ncccc3c2c1`: the growth was 82.1%.
As for `CCCCCCCCCCSc1ncnc2nc[nH]c12`, the growth was 63.9%.
`Clc1ccc2c(Nc3ccc4oc(NCCN5CCCC5)nc4c3)ccnc2c1`: the growth is 98.2%.
The result for `CCN(CC)CCCNCCCNc1cc(OC)cc2cccnc12` reads 101%; that for `CCCCCCCCCCCCNc1ncnc2[nH]ncc12`, 83.4%.
Take `CCCCCCCC/C=C/CCCCCCCC1=NC(C)(C)CN1CCO`: the growth was 24.4%.
With `O=C(CN1CCCCC1)Sc1nnc2sc3ccccc3n12`, the growth was 118%.
Consider `c1cncc(CNc2ccccc2-c2nnc(Nc3ccc4c(c3)OCO4)o2)c1`, for which the growth is 32.2%.
The result for `CC(=O)NC1(C(=O)O)CCCC1` reads 105%.
The result for `CCCCCCCCCCCCCCCCN=C(CC(=O)O)C(=O)O` reads 105%; that for `c1ccc(N2CCN(c3nncc4ccccc34)CC2)nc1`, 115%; that for `O=c1[nH]c(Cl)nc2c1cnn2-c1ccccc1`, 101%.
To `ClC1=C(Cl)C(Cl)=C(Cl)C1=C/C=C/c1ccccc1` belongs -74% (active); to `CN(CC(=O)N(Cc1ccc(C2CCCCC2)cc1)c1ccc(C(=O)O)cc1)S(=O)(=O)c1c(F)c(F)c(F)c(F)c1F`, 68.7%; to `COc1ccc(C2CC(c3cccc(Nc4ccnc5cc(Cl)ccc45)c3)=NN2C=O)cc1` (stereo not drawn), 45.5%.
Regarding `CCCCCCCCCCCCCCCCCC1=NC(C)(C)CN1CCO`, the growth is -49.2% (active).
`COc1ccc(CCN2CCCN3C2=Nc2ccccc2S3(=O)=O)cc1`: the growth is 51%.
To `CCOC(=O)c1cc(-c2cccnc2)nc2c(Cl)cc(Cl)cc12` belongs 73.8%.
